Laboratory results as given in PubChem BioAssay (Tox21).
Inconclusive results are not listed. Active and inactive are the calls of the source. Unless noted, calls follow the shape of the dose curve; as a rule, active = well fitted curve in the direction sought with a large enough effect in the repeat runs; inconclusive = weak or mixed curves; inactive = no such curve, though single readings can be large; an effect the other way counts as inactive or inconclusive.

Experiments:
[1] = qHTS assay to identify small molecule agonists of the vitamin D receptor (VDR) signaling pathway - cell viability counter screen (AID 743224); also: series mostly up to about 63 µM; nearly all actives have a fitted effect of over 50% in size
In short: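 Viability is measured in the same wells as the VDR-bla reporter assay: after 16 h compound treatment and 2 h substrate loading, CellTiter-Glo is added and luminescence read 30 min later.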

[2] = qHTS assay to identify small molecule antagonists of the vitamin D receptor (VDR) signaling pathway - cell viability counter screen (AID 743225); also: nearly all actives have a fitted effect of over 50% in size
In short: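 VDR-UAS-bla HEK 293T cells were plated and incubated 4 h at 37C, then dosed with compound plus 3 nM (final) 1-alpha,25-dihydroxyvitamin D3 for 16 h. After the 2 h beta-lactamase read, viability in the same wells was read as CellTiter-Glo luminescence after 30 min at room temperature.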

[3] = qHTS assay to identify small molecule agonists of the NFkB signaling pathway (AID 1159509; active = well fitted curve in the direction sought with a large enough effect in the signal ratio in the repeat runs, not every such curve was filed as active; the % refers to the signal ratio; also: series mostly up to about 61 µM)
In short: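 After overnight attachment, reporter cells received test compounds, DMSO or positive controls and were incubated 5 hr at 37 C. FRET substrate was then added for 1.5 hr at room temperature before dual-emission fluorescence reading.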

[4] = qHTS assay to identify small molecule agonists of the NFkB signaling pathway - cell viability counter screen (AID 1159515; calls by dose curve; also: series mostly up to about 61 µM; nearly all actives have a fitted effect of over 55% in size)
In short: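 Multiplexed viability readout: after the 5 hr compound exposure and 1.5 hr FRET substrate step, CellTiter-Glo reagent went into the same NFkB-bla ME-180 wells; ATP luminescence was measured after 30 min at room temperature.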

[5] = qHTS assay to identify small molecule agonists of the endoplasmic reticulum stress response signaling pathway (AID 1159516; active = well fitted activation curve with a large enough effect in the signal ratio in the repeat runs, not every such curve was filed as active; the % refers to the signal ratio)
In short: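 Tox21 10K library screened in quantitative HTS format on ESRE-bla HeLa cells, a beta-lactamase reporter under ER stress response element control; 5 hr treatment, FRET read.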

[6] = qHTS assay to identify small molecule agonists of the endoplasmic reticulum stress response signaling pathway - cell viability counter screen (AID 1159517; calls by dose curve; also: series mostly up to about 61 µM; nearly all actives have a fitted effect of over 50% in size)
In short: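 Luminescence readout: CellTiter-Glo, 30 min RT, same wells as the ESRE-bla reporter read. HeLa ESRE-bla, 1,500 cells/well, o/n 37 C; cpd 5 hr 37 C/5% CO2.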

[7] = qHTS assay to identify small molecule antagonists of the retinoid-related orphan receptor gamma (ROR-gamma) signaling pathway - cell viability counter screen (AID 1159520); also: nearly all actives have a fitted effect of over 50% in size
In short: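 Tet-on ROR gamma CHO cells (1,000/well) were plated 4 hr, given compounds in DMSO for 2 hr at 37 C, then induced with 1 uM final doxycycline for 16 hr. Viability was read as ATP by CellTiter-Glo luminescence after 30 min.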

[8] = target: Nuclear receptor ROR-gamma (Homo sapiens) (UniProt P51449); experiment: qHTS assay to identify small molecule antagonists of the retinoid-related orphan receptor gamma (ROR-gamma) signaling pathway (AID 1159521)
In short: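 Tet-on ROR-gamma CHO cells with ROR response element-luciferase reporter; compounds added 2 hr before 1 uM doxycycline induction, then 16 hr at 37 C. Antagonism scored as decreased ONE-Glo luminescence.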

[9] = qHTS assay to identify small molecule agonists of the AP-1 signaling pathway (AID 1159526; calls by dose curve)
[10] = qHTS assay to identify small molecule agonists of the RXR signaling pathway - cell viability counter screen (AID 1159529)
In short: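 RXR-alpha-UAS-bla HEK 293T cells in medium with 2% charcoal-stripped FBS were pre-incubated 5 hr, then compound-treated 16 hr at 37 C. Viability was read by CellTiter-Glo luminescence in the same wells as the beta-lactamase assay, with tetraoctyl ammonium bromide as positive control.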

[11] = qHTS assay to identify small molecule antagonists of the retinoid acid receptor (RAR) signaling pathway - cell viability counter screen (AID 1159551); also: nearly all actives have a fitted effect of over 35% in size
In short: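 Cytotoxicity counter screen in C3RL4 cells: 6 h compound exposure with 1 uM retinol (final), viability from cellular ATP by luminescence.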

[12] = qHTS assay to identify small molecule antagonists of the retinoic acid receptor (RAR) signaling pathway (AID 1159552; also: nearly all actives have a fitted effect of over 50% in size)
In short: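 Retinol signaling pathway inhibitors screened in C3RL4 RARE-luciferase reporter cells seeded overnight at 37 C, then compounds added with 1 uM (final) retinol as pathway substrate. After 6 hr at 37 C, luciferase luminescence read after 30 min at room temperature.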

[13] = qHTS assay to identify small molecule agonists of the retinoic acid receptor (RAR) signaling pathway (AID 1159553)
In short: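 Agonist activity was scored in C3RL4 cells bearing a retinoic acid response element luciferase construct. Cells were treated with compounds for 6 hr at 37 C, and luciferase signal was measured as luminescence.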

[14] = qHTS assay to identify small molecule agonists of the AP-1 signaling pathway - cell viability counter screen (AID 1159525; calls by dose curve; also: nearly all actives have a fitted effect of over 55% in size)
In short: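 ME-180 AP-1-bla, 2500 cells/well, Opti-MEM + 0.5% dialyzed FBS; overnight 37 °C; cpd 15-pt titration, 5 h 37 °C; CellTiter-Glo 30 min RT; luminescence read; normalised to TOAB and DMSO controls.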

[15] = target: Retinoic acid receptor RXR-alpha (Homo sapiens) (UniProt P19793); experiment: qHTS assay to identify small molecule agonists of the RXR signaling pathway (AID 1159527; calls by dose curve; also: nearly all actives have a fitted effect of over 35% in size)
Retinoic acid receptor RXR-alpha (Homo sapiens), sequence (P19793 whole entry, looked up): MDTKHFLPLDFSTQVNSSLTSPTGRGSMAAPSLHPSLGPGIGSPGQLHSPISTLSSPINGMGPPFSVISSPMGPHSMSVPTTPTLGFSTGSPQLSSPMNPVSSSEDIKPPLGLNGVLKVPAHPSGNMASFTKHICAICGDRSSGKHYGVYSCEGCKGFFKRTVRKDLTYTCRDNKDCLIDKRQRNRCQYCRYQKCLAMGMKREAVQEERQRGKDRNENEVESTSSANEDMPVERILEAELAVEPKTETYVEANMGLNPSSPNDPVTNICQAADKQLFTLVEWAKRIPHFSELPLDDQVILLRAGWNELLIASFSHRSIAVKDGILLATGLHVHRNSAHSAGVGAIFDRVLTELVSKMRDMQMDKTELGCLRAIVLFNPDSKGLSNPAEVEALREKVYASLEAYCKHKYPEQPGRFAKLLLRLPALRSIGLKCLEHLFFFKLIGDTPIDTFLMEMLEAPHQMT
In short: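 GeneBLAzer RXR-alpha-UAS-bla HEK 293T cells in 2% charcoal-stripped FBS medium were exposed to compounds for 16 hr at 37 C in agonist mode. Beta-lactamase reporter read as 460/530 nm FRET ratio after 2 hr substrate loading.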

[16] = qHTS assay to identify small molecule antagonists of the estrogen related receptor (ERR) signaling pathway - cell viability counter screen (AID 1224818);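 also: series mostly up to about 46 µM; viability measured after 17.5 h of compound exposure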
In short: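 Cells carrying the ERR pathway reporter were seeded and incubated for 6 hours before compound addition. After a 17.5-hour exposure at 37 C, live-cell protease activity was measured by CellTiter-Fluor fluorescence following 30 minutes of incubation.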

[17] = qHTS assay to identify small molecule antagonists of the estrogen related receptor signaling pathway with the pleiotropic PPARgamma coactivator (PGC) cell viability counter screen (AID 1224822;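 also: series mostly up to about 46 µM; viability read after 17.5 h compound exposure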)
In short: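 Seed PGC/ERR cells (2,000/well); incubate 6 h at 37 C/5% CO2; pin-transfer compounds in DMSO; incubate 17.5 h at 37 C; add CellTiter-Fluor; after 30 min read fluorescence.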

Measured: Potency

CCCCOC(=O)c1ccccc1C(=O)O
not listed: [14] | [15] | [16] | [17]
inactive: all other assays above

Cc1cc(C)c(C(=O)P(=O)(C(=O)c2c(C)cc(C)cc2C)c2ccccc2)c(C)c1
not listed: [1] | [8] | [16] | [17]
inactive: all other assays above

C[C@H]1CCC[C@H](O)CCCCCc2cc(O)cc(O)c2C(=O)O1
not listed: [8] | [10] | [16] | [17]
inactive: all other assays above

ClCC(Cl)(Cl)Cl
not listed: [8] | [16] | [17]
inactive: all other assays above

CC1COC2(c3ccccc3Cl)c3cc(Cl)ccc3NC(=O)CN12 (centres undefined)
not listed: [2] | [9] | [12] | [14] | [16] | [17]
inactive: all other assays above

O=[N+]([O-])c1cccc(O)c1
not listed: [12] | [14] | [15] | [16] | [17]
inactive: all other assays above

COP(=S)(OC)Oc1c(Cl)cc(C)cc1Cl
not listed: [8] | [12] | [16] | [17]
inactive: all other assays above

C#CCN1C(=O)COc2cc(F)c(N3C(=O)C4=C(CCCC4)C3=O)cc21
not listed: [8] | [12] | [16] | [17]
inactive: all other assays above

Nc1ccccc1Cl
not listed: [8] | [12] | [13] | [16] | [17]
inactive: all other assays above

Cc1ncc(CNC(=O)N(CCCl)N=O)c(N)n1
not listed: [8] | [12]
inactive: all other assays above
